# Source: PubChem BioAssay
# Unmarked numbers belong to inactive results. The source made the active and inactive calls.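 The calls were made as follows: active = inhibition at or above 50% relative to wild type and mutant plate controls; inactive = inhibition below 50%.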
# Assay: loss of swimming-algae plug formation – whole organism, Chlamydomonas reinhardtii, WT vs cilia-less mutant, absorbance, 96-well, primary screen (AID 463189);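 also: 0% = wild type cc124 cells in DMSO and 100% = ciliumless bld1 mutant cells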
# Conditions: Chlamydomonas reinhardtii gravitaxis, OD600 absorbance, 2 days; at 10 µM; hits give high values
row,Compound,inhibition
1,NCCCCNCCCN,-15.4%
2,Cc1ccc(O)c(N=Nc2ccccc2)n1,-1.99%
3,CCCn1c(=O)c2[nH]c(-c3ccc(S(=O)(=O)O)cc3)nc2n(CCC)c1=O,1.25%
4,Fc1ccc(CN(C2=NCCN2)c2c(Cl)cccc2Cl)cc1,-0.588%
5,NC(N)=NCCSSCCN=C(N)N,-8.7%
6,CN(C)CCC(c1ccc(Cl)cc1)c1ccccn1 (stereo not given),9.56%
7,CCCN(CCc1ccccc1)C1CCc2c(O)cccc2C1 (stereo not given),5.13%
8,NC(N)=N[C@@H](CCC(=O)O)C(=O)O,2.13%
9,CC1CCN=C(N)S1 (stereo not given),0.783%
10,CC1(C)CCC(NC(=O)[C@@H](N)CCC(=O)O)CC1,2.89%
11,O=C(N[C@@H](Cc1ccccc1)C(=O)CCl)OCc1ccccc1,0.05%
12,N[C@@H](Cc1cnc[nH]1)C(=O)O,-1.75%
13,CCC1(O)CC2CN(CCc3c([nH]c4ccccc34)[C@@](C(=O)OC)(c3cc4c(cc3OC)N(C)C3[C@]45CCN4CC=C[C@@](CC)([C@@H](OC(C)=O)[C@]3(O)C(=O)OC)[C@H]45)C2)C1 (stereo not given in full),4.61%
14,NC1CCN(c2cccc(Cl)n2)CC1,-3.28%
15,CN1C(C)(C)CCCC1(C)C,7.18%
16,CN1CCc2cc(NC(=O)Nc3cccnc3)ccc21,8.14%
17,Nc1ncnc2c1nc(Br)n2C1OC2COP(=O)(O)O[C@@H]2C1O (stereo not given in full),7.89%
18,OCc1cc(C(O)CNCCCCCCOCCCCc2ccccc2)ccc1O (stereo not given),6.68%
19,O=Nc1ccc2oc(=O)ccc2c1,-9.21%
20,CCCCCN(CCCCC)C(=O)C(CCC(=O)O)NC(=O)c1ccc(Cl)c(Cl)c1 (stereo not given),-0.994%

row,Compound,inhibition
1,N[C@@H](Cc1c[nH]c2ccccc12)C(=O)O,5.27%
2,CC1(C)CCC2=C(O1)c1ccccc1C(=O)C2=O,153% (active)
3,Nc1cc(=O)[nH]c(N)n1,-17.2%
4,COc1cccc(C(=O)NCCN2CCN(c3ccc(Cl)cc3)CC2)c1,0.497%
5,N[C@@H](Cc1ccc(F)cc1)C(=O)O,2.39%
6,Clc1ccccc1C(c1ccccc1)(c1ccccc1)n1ccnc1,96% (active)
7,O=c1c(O)c(-c2ccc(O)c(O)c2)oc2cc(O)cc(O)c12,2.39%
8,Oc1cc(O)cc(/C=C/c2ccc(O)c(O)c2)c1,0.047%
9,Nc1ncn([C@@H]2O[C@H](CO)[C@@H](O)[C@H]2O)c(=O)n1,3.22%
10,CC(C)NC[C@H](O)COc1cccc2ccccc12,8.72%
11,COc1ccccc1N1CCN(CCN(C(=O)c2ccc(F)cc2)c2ccccn2)CC1,0.605%
12,C=C/C(C)=C/[C@@]1(C)SC(=O)C(C)=C1O,5.01%
13,NS(=O)(=O)c1cccc2c1c([N+](=O)[O-])cc1nc(O)c(O)nc12,0.793%
14,O=C(O)CCC(C(=O)O)N1C(=O)c2ccccc2C1=O (stereo not given),0.124%
15,N#CC(C#N)=C(N)/C(C#N)=C/c1ccc(O)cc1,5.33%
16,N=c1ccn2c(n1)OC1[C@@H](O)[C@@H](CO)O[C@H]12 (stereo not given in full),-5.06%
17,O=C(c1ccc(OCCN2CCCCC2)cc1)c1c(-c2ccc(O)cc2)sc2cc(O)ccc12,4.7%
18,N[C@@H](CCC(=O)N[C@H](CSN=O)C(=O)NCC(=O)O)C(=O)O,3.12%
19,N#CC(=C(\N)Sc1ccccc1N)/C(C#N)=C(/N)Sc1ccccc1N,13.7%
20,FC(F)(F)c1ccccc1-n1ccnc1,2.41%
